Assay results as given in the supplement of paper PMC7765376.
In all, about 1,500 compounds were measured (“Excess HSA synergy score (sum over dose matrix of excess over highest single agent)”: median about 43, lowest 2% from about -900 on). For the sample, the lowest values were picked, then their nearest neighbours and some compounds at random.

Tested on: PEO-1
Assay: Excess HSA synergy score (sum over dose matrix of excess over highest single agent) (score (summed % response)); higher = less synergy / more antagonism (negative = synergy)
Details: 72 h, read-out: viability/apoptosis luminescence (CellTiter-Glo or Caspase3-Glo / not stated per table)
[1] = matrix design: 6x6, 5-fold dilutions (primary screen)

Structure (SMILES)	Excess HSA synergy score [1]	Excess HSA synergy score (matrix design: 10x10, 9-step dilutions (confirmatory))
Cc1ccccc1C(C(=O)NC1CCCCC1)N(C(=O)Cn1ccnc1C)c1cccc(F)c1 (stereo not drawn) + CC[C@H](NC(=O)[C@H](C)NC)C(=O)N1C[C@@H](O)C[C@H]1Cc1c(-c2[nH]c3cc(F)ccc3c2C[C@@H]2C[C@H](O)CN2C(=O)[C@H](CC)NC(=O)[C@H](C)NC)[nH]c2cc(F)ccc12 [Birinapant]	12.3	–
CC(C)c1cc(C(=O)N2Cc3ccc(CN4CCN(C)CC4)cc3C2)c(O)cc1O [Onalespib] + CC[C@H](NC(=O)[C@H](C)NC)C(=O)N1C[C@@H](O)C[C@H]1Cc1c(-c2[nH]c3cc(F)ccc3c2C[C@@H]2C[C@H](O)CN2C(=O)[C@H](CC)NC(=O)[C@H](C)NC)[nH]c2cc(F)ccc12 [Birinapant]	13.4	–
C[C@@H](O)[C@H](NC(=O)[C@@H]1CSSC[C@H](NC(=O)[C@H](N)Cc2ccccc2)C(=O)N[C@@H](Cc2ccc(O)cc2)C(=O)N[C@H](Cc2c[nH]c3ccccc23)C(=O)N[C@@H](CCCCN)C(=O)N1)C(N)=O + CC[C@H](NC(=O)[C@H](C)NC)C(=O)N1C[C@@H](O)C[C@H]1Cc1c(-c2[nH]c3cc(F)ccc3c2C[C@@H]2C[C@H](O)CN2C(=O)[C@H](CC)NC(=O)[C@H](C)NC)[nH]c2cc(F)ccc12 [Birinapant]	120	–
Cc1ccc(F)c(NC(=O)Nc2ccc(-c3cccc4[nH]nc(N)c34)cc2)c1 [Linifanib] + CC[C@H](NC(=O)[C@H](C)NC)C(=O)N1C[C@@H](O)C[C@H]1Cc1c(-c2[nH]c3cc(F)ccc3c2C[C@@H]2C[C@H](O)CN2C(=O)[C@H](CC)NC(=O)[C@H](C)NC)[nH]c2cc(F)ccc12 [Birinapant]	-40	–
C[C@@H](Oc1cc(-n2cnc3ccc(CN4CCN(C)CC4)cc32)sc1C(N)=O)c1ccccc1C(F)(F)F + CC[C@H](NC(=O)[C@H](C)NC)C(=O)N1C[C@@H](O)C[C@H]1Cc1c(-c2[nH]c3cc(F)ccc3c2C[C@@H]2C[C@H](O)CN2C(=O)[C@H](CC)NC(=O)[C@H](C)NC)[nH]c2cc(F)ccc12 [Birinapant]	-274	-1360
COc1cc2ncn(-c3cc(OCc4ccccc4C(F)(F)F)c(C(N)=O)s3)c2cc1OC + CC[C@H](NC(=O)[C@H](C)NC)C(=O)N1C[C@@H](O)C[C@H]1Cc1c(-c2[nH]c3cc(F)ccc3c2C[C@@H]2C[C@H](O)CN2C(=O)[C@H](CC)NC(=O)[C@H](C)NC)[nH]c2cc(F)ccc12 [Birinapant]	-51.1	–
COc1cc2ncn(-c3cc(OCc4ccccc4S(C)(=O)=O)c(C#N)s3)c2cc1OC [IKK-3 Inhibitor IX] + CC[C@H](NC(=O)[C@H](C)NC)C(=O)N1C[C@@H](O)C[C@H]1Cc1c(-c2[nH]c3cc(F)ccc3c2C[C@@H]2C[C@H](O)CN2C(=O)[C@H](CC)NC(=O)[C@H](C)NC)[nH]c2cc(F)ccc12 [Birinapant]	113	–
